Consider 14 compounds from PubChem BioAssay (NCATS).

Records with an inconclusive call do not appear. Where a call stands in place of a potency, no number is given. Calls of active or inactive are those of the source. Calls follow the shape of the dose curve; as a rule, active = well fitted curve in the direction sought with a large enough effect; inconclusive = small, poorly fitted or top-dose-only effect, or another doubt; inactive = no such curve, though single readings can be large; an effect the other way counts as inactive or inconclusive.

The first test is described as follows: Cellular Toxicity (caspase-3) Jurkat (AID 655).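 Also: cells exposed to compound for 16 h at 37 °C before reading.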 As to conditions: Jurkat caspase-3 activation, luminescence; series mostly up to 92.2 µM. The method in brief: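 Luminescent caspase-3/7 readout (aminoluciferin substrate cleavage) in human T-cell leukemia Jurkat cells after 16 hr compound exposure. Concentration-response normalized to DMSO and 100 uM tamoxifen; AC50 by standard Hill equation.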
For `ClC(Cl)(Cl)Cl`, the Potency result was “inactive”.
Same read-out and setting: the result for `O=[N+]([O-])c1ccc(F)c([N+](=O)[O-])c1` reads “inactive”.
Same read-out and setting: the result for `O=C(O)C(Cl)(Cl)Cl` reads “inactive”; that for `CCCCCCCCOC(=O)c1ccccc1C(=O)OCCCCCCCC`, “inactive”.
The same measure, in the same setting: the same measure for `CCCCCl`: “inactive”; for `O=Cc1ccco1`: “inactive”; for `O=[N+]([O-])c1ccccc1`: “inactive”.
Regarding `O=CC=O`, the Potency result is “inactive”.
On the same count and under the same terms, the result for `Clc1ccccc1Cl` reads “inactive”.
The same measure, in the same setting: the same measure for `C[C@H]1CC[C@@H]2[C@@H](C)[C@H]3[C@H](C[C@H]4[C@@H]5CC=C6CC(O[C@@H]7O[C@H](CO)[C@H](O)[C@H](O[C@@H]8O[C@H](CO)[C@@H](O)[C@H](O)[C@H]8O)[C@H]7O[C@H]7O[C@@H](C)[C@H](O)[C@@H](O)[C@H]7O)CC[C@]6(C)[C@H]5CC[C@]34C)N2C1` (some centres undefined): “inactive”; for `S=C=S`: “inactive”.
The same measure, in the same setting: the result for `ClCC1CO1` (centres undefined) reads “inactive”.
Turning to `Oc1cc(Cl)c(Cl)cc1Cl`, the Potency result was “inactive”.
The same measure, in the same setting: the same measure for `COC1=CC(=O)O[C@@H](/C=C/c2ccccc2)C1`: “inactive”.

A short description of a further test: Cellular Toxicity (caspase-3) HUV-EC-C (AID 656). As to conditions: HUV-EC-C cells, caspase-3 activation (apoptosis), vehicle = 0, 100 µM tamoxifen = 100%; series mostly up to 92.2 µM. The method in brief:
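Luminescent caspase-3/7 activation (aminoluciferin substrate cleavage) in HUV-EC-C cells after 16 hr compound exposure, 37°C. Signal normalized to DMSO basal and 100 uM tamoxifen as 100%; AC50 from concentration-response fitted with the Hill equation.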
With `ClC(Cl)(Cl)Cl`, the compound was called inactive.
Still for that read-out and setting: the result for `O=[N+]([O-])c1ccc(F)c([N+](=O)[O-])c1` reads “inactive”.
Still for that read-out and setting: the same measure for `O=C(O)C(Cl)(Cl)Cl`: “inactive”; for `CCCCCCCCOC(=O)c1ccccc1C(=O)OCCCCCCCC`: “inactive”; for `CCCCCl`: “inactive”.
Same read-out and setting: the same measure for `O=Cc1ccco1`: “inactive”; for `O=[N+]([O-])c1ccccc1`: “inactive”; for `O=CC=O`: “inactive”.
Turning to `Clc1ccccc1Cl`, the compound was classed as inactive.
Turning to `C[C@H]1CC[C@@H]2[C@@H](C)[C@H]3[C@H](C[C@H]4[C@@H]5CC=C6CC(O[C@@H]7O[C@H](CO)[C@H](O)[C@H](O[C@@H]8O[C@H](CO)[C@@H](O)[C@H](O)[C@H]8O)[C@H]7O[C@H]7O[C@@H](C)[C@H](O)[C@@H](O)[C@H]7O)CC[C@]6(C)[C@H]5CC[C@]34C)N2C1` (some centres undefined), the compound was classed as inactive.
Regarding `S=C=S`, the result was inactive.
Consider `ClCC1CO1` (centres undefined), for which the result was inactive.
With `Oc1cc(Cl)c(Cl)cc1Cl`, the compound was classed as inactive.
On the same count and under the same terms, the result for `COC1=CC(=O)O[C@@H](/C=C/c2ccccc2)C1` reads “inactive”.

The nature of a further test: Cellular Toxicity (caspase-3) SHSY5Y (AID 657).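 Also: cells exposed to compound for 16 hours at 37 °C.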 As to conditions: SH-SY5Y caspase-3 activation, DMSO zero, 10 µM staurosporine = 100%; series mostly up to 91.7 µM. The method in brief:
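Luminescent caspase-3/7 readout (aminoluciferin release) in SH-SY5Y cells after 16 h compound exposure in complete medium. Activity scaled between DMSO basal and 10 uM staurosporine as 100%; concentration-response fitted to Hill equation for AC50.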
`ClC(Cl)(Cl)Cl`: the result was inactive.
On the same count and under the same terms, the same measure for `O=[N+]([O-])c1ccc(F)c([N+](=O)[O-])c1`: “inactive”; for `O=C(O)C(Cl)(Cl)Cl`: “inactive”; for `CCCCCCCCOC(=O)c1ccccc1C(=O)OCCCCCCCC`: “inactive”.
Still for that read-out and setting: the same measure for `CCCCCl`: “inactive”; for `O=Cc1ccco1`: “inactive”.
Same read-out and setting: the result for `O=[N+]([O-])c1ccccc1` reads “inactive”.
Consider `O=CC=O`, for which the compound was classed as inactive.
The same measure, in the same setting: the same measure for `Clc1ccccc1Cl`: “inactive”; for `C[C@H]1CC[C@@H]2[C@@H](C)[C@H]3[C@H](C[C@H]4[C@@H]5CC=C6CC(O[C@@H]7O[C@H](CO)[C@H](O)[C@H](O[C@@H]8O[C@H](CO)[C@@H](O)[C@H](O)[C@H]8O)[C@H]7O[C@H]7O[C@@H](C)[C@H](O)[C@@H](O)[C@H]7O)CC[C@]6(C)[C@H]5CC[C@]34C)N2C1` (some centres undefined): “inactive”.
The same measure, in the same setting: the result for `S=C=S` reads “inactive”; that for `ClCC1CO1` (centres undefined), “inactive”.
Still for that read-out and setting: the same measure for `Oc1cc(Cl)c(Cl)cc1Cl`: “inactive”.
As for `COC1=CC(=O)O[C@@H](/C=C/c2ccccc2)C1`, the result was inactive.

A further test can be described thus: Cellular Toxicity (caspase-3) MRC-5 (AID 659). As to conditions: MRC-5 cells, luminescence; Potency: caspase-3 activation; series mostly up to 91.7 µM. The method in brief: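 Luminescent Caspase-Glo 3/7 read-out (1 h, room temperature) after a 16 h, 37 °C compound exposure of MRC-5 lung fibroblasts at 1500 cells/well. Concentration-response AC50 from Hill equation; 0% DMSO, 100% 10 uM staurosporine.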
On to `ClC(Cl)(Cl)Cl`, for which the Potency result was “inactive”.
Still for that read-out and setting: the result for `O=[N+]([O-])c1ccc(F)c([N+](=O)[O-])c1` reads “inactive”.
Same read-out and setting: the result for `O=C(O)C(Cl)(Cl)Cl` reads “inactive”; that for `CCCCCCCCOC(=O)c1ccccc1C(=O)OCCCCCCCC`, “inactive”; that for `CCCCCl`, “inactive”.
Same read-out and setting: the result for `O=Cc1ccco1` reads “inactive”.
`O=[N+]([O-])c1ccccc1`: the Potency entry is “inactive”.
Same read-out and setting: the same measure for `O=CC=O`: “inactive”; for `Clc1ccccc1Cl`: “inactive”.
Still for that read-out and setting: the result for `C[C@H]1CC[C@@H]2[C@@H](C)[C@H]3[C@H](C[C@H]4[C@@H]5CC=C6CC(O[C@@H]7O[C@H](CO)[C@H](O)[C@H](O[C@@H]8O[C@H](CO)[C@@H](O)[C@H](O)[C@H]8O)[C@H]7O[C@H]7O[C@@H](C)[C@H](O)[C@@H](O)[C@H]7O)CC[C@]6(C)[C@H]5CC[C@]34C)N2C1` (some centres undefined) reads “inactive”; that for `S=C=S`, “inactive”.
The same measure, in the same setting: the result for `ClCC1CO1` (centres undefined) reads “inactive”; that for `Oc1cc(Cl)c(Cl)cc1Cl`, “inactive”.
As to `COC1=CC(=O)O[C@@H](/C=C/c2ccccc2)C1`, the Potency result is “inactive”.

The nature of a further test: Cellular Toxicity (caspase-3) Mesangial (AID 660).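 Also: combined caspase 3 and 7 activity read by Caspase-Glo luminescence; cells exposed to compound for 16 h before the caspase read.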 The conditions noted are these: mesangial cells, normalized: DMSO 0%, 100 µM tamoxifen 100%; series mostly up to 91.7 µM. The method in brief:
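Caspase 3/7 activation measured by Caspase-Glo 3/7 luminescence (20 min, room temperature) following 16 h exposure of mesangial cells (1000/well); AC50 from Hill-equation fit, normalized to DMSO and 100 uM tamoxifen.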
As for `ClC(Cl)(Cl)Cl`, the result was inactive.
Still for that read-out and setting: the same measure for `O=[N+]([O-])c1ccc(F)c([N+](=O)[O-])c1`: “inactive”.
As for `O=C(O)C(Cl)(Cl)Cl`, the outcome was inactive.
Still for that read-out and setting: the same measure for `CCCCCCCCOC(=O)c1ccccc1C(=O)OCCCCCCCC`: “inactive”.
Still for that read-out and setting: the result for `CCCCCl` reads “inactive”; that for `O=Cc1ccco1`, “inactive”; that for `O=[N+]([O-])c1ccccc1`, “inactive”.
Same read-out and setting: the result for `O=CC=O` reads “inactive”.
In the case of `Clc1ccccc1Cl`, the outcome was inactive.
The same measure, in the same setting: the same measure for `C[C@H]1CC[C@@H]2[C@@H](C)[C@H]3[C@H](C[C@H]4[C@@H]5CC=C6CC(O[C@@H]7O[C@H](CO)[C@H](O)[C@H](O[C@@H]8O[C@H](CO)[C@@H](O)[C@H](O)[C@H]8O)[C@H]7O[C@H]7O[C@@H](C)[C@H](O)[C@@H](O)[C@H]7O)CC[C@]6(C)[C@H]5CC[C@]34C)N2C1` (some centres undefined): “inactive”; for `S=C=S`: “inactive”.
Still for that read-out and setting: the same measure for `ClCC1CO1` (centres undefined): “inactive”; for `Oc1cc(Cl)c(Cl)cc1Cl`: “inactive”.
On the same count and under the same terms, the same measure for `COC1=CC(=O)O[C@@H](/C=C/c2ccccc2)C1`: “inactive”.

A further test is described as follows: Cellular Toxicity (caspase-3) SK-N-SH (AID 661).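 Also: cells exposed to compound for 16 hours.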 As to conditions: SK-N-SH caspase-3 activation, qHTS; caspase-3 activation: at 91.7 µM (top of the series), DMSO as zero, staurosporine as full. The method in brief: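 Caspase 3/7 activation was read by luminogenic substrate cleavage after 16 hour treatment of SK-N-SH cells. Signal was scaled between DMSO and 10 uM staurosporine, and concentration-response data were fitted with the Hill equation for AC50.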
As for `ClC(Cl)(Cl)Cl`, the Potency result is “inactive”.
Same read-out and setting: the same measure for `O=[N+]([O-])c1ccc(F)c([N+](=O)[O-])c1`: “inactive”; for `O=C(O)C(Cl)(Cl)Cl`: “inactive”.
In the case of `CCCCCCCCOC(=O)c1ccccc1C(=O)OCCCCCCCC`, the Potency result is “inactive”.
Same read-out and setting: the result for `CCCCCl` reads “inactive”.
As to `O=Cc1ccco1`, the Potency entry was “inactive”.
Turning to `O=[N+]([O-])c1ccccc1`, the Potency result was “inactive”.
`O=CC=O`: the Potency entry is “inactive”.
Still for that read-out and setting: the same measure for `Clc1ccccc1Cl`: “inactive”; for `C[C@H]1CC[C@@H]2[C@@H](C)[C@H]3[C@H](C[C@H]4[C@@H]5CC=C6CC(O[C@@H]7O[C@H](CO)[C@H](O)[C@H](O[C@@H]8O[C@H](CO)[C@@H](O)[C@H](O)[C@H]8O)[C@H]7O[C@H]7O[C@@H](C)[C@H](O)[C@@H](O)[C@H]7O)CC[C@]6(C)[C@H]5CC[C@]34C)N2C1` (some centres undefined): “inactive”.
On the same count and under the same terms, the same measure for `S=C=S`: “inactive”; for `ClCC1CO1` (centres undefined): “inactive”.
On to `Oc1cc(Cl)c(Cl)cc1Cl`, for which the Potency entry was “inactive”.
On the same count and under the same terms, the result for `COC1=CC(=O)O[C@@H](/C=C/c2ccccc2)C1` reads “inactive”.
